Reference: PubChem BioAssay (NCI)
The panel holds about 83,000 compounds, 20% with a hit somewhere; the sample as a whole holds those more often.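 Compound tested at a single concentration for 48 hours in 96-well plates; a percent growth value below 10 was scored as active.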 Unmarked numbers belong to inactive results. Calls of active or inactive are those of the source.

Test system: BT-549 breast
Experiment: NCI-60 one-dose screen, 48 h (100 = growth as untreated, 0 = no growth, -100 = all killed)
Details: 10 µM

Row | Compound | growth
1 | NS(=O)(=O)Oc1ccc(NC(=O)C2CCCCCC2)cc1 | 104%
2 | O=C(CSc1nnc(-c2cccnc2SCc2ccccc2)o1)Nc1nc(Cl)cc(Cl)n1 | 102%
3 | O=C1/C=C/[C@@H](O)[C@@H]2C[C@@H](O)C[C@H]2/C=C/CCC[C@H](CCc2ccc(NC(=S)Nc3ccc4c(c3)C(=O)OC43c4ccc(O)cc4Oc4cc(O)ccc43)cc2)O1 | 21.3%
4 | O=C(CCl)Nc1ccc(Cc2ccc(NC(=O)CCl)cc2)cc1 | -23.5% (active)
5 | Cc1cc(Cl)ccc1Nc1nc(C(F)(F)F)ccc1C(=O)N/N=C/c1c(Cl)cccc1Cl | -15% (active)
6 | COc1ccc2c(c1)C(=O)/C(=C/c1ccc([N+](=O)[O-])o1)O2 | -49.9% (active)
7 | S=C(SSC(=S)N(c1ccccc1)c1ccccc1)N(c1ccccc1)c1ccccc1 | 109%
8 | CC(C)=CCC/C(C)=C/CC/C(C)=C/CC/C=C(\C)CC/C=C(\C)CCC(=O)Nc1ccn(C2OC(CO)C(O)C2(F)F)c(=O)n1 (stereo not given) | 18.3%
9 | c1ccc(/C(=N\Nc2ccc3ccccc3n2)c2ccccn2)cc1 | 12.3%
10 | c1ccc(CSc2ncccc2-c2nnc(SCCN3CCOCC3)o2)cc1 | 112%
11 | CN(C)c1ncnc2c1nnn2C1OC(CO)C(O)C1O (stereo not given) | 46.1%
12 | COc1ccccc1/C=N\N/C(N)=N\N=C\c1ccccc1OC | -4.14% (active)
13 | COc1cc(/C=C/c2cc(/C=C/c3ccc(O)c(OC)c3)nc(N)n2)ccc1O | -24.4% (active)
14 | O=C(/C=C/c1cccc(B(O)O)c1)c1cccc(B(O)O)c1 | -91% (active)
15 | CN(C)CCC1(c2ccccc2)CCN(C)C1=O (stereo not given) | 106%
16 | COc1ccc(/C=C/c2nnc(/C=C/c3ccc(OC)c(OC)c3)o2)cc1OC | 25.5%
17 | CN(C)c1ccc(/C=N/NC(=O)c2ccccc2Nc2cccc(C(F)(F)F)c2)cc1 | 79.1%
18 | CN(C)CCOc1ccc(-c2nc3sccn3c2-c2ccnc(S(C)(=O)=O)n2)cc1 | 118%
19 | COc1ccc(CCN2CCC(Nc3nc4ccccc4n3Cc3ccc(F)cc3)CC2)cc1 | 31.9%
20 | O=C(CN(C1CCCCC1)C1CCCCC1)Nc1ccc(S(=O)(=O)c2ccc(NC(=O)CN(C3CCCCC3)C3CCCCC3)cc2)cc1 | -85.3% (active)

Row | Compound | growth
21 | COc1ccc2nc(-c3ccc(Cl)cc3)cc(-c3nnc(SC/C(=N\O)c4ccccc4)n3-c3ccccc3)c2c1 | 90.8%
22 | Cc1cc(CSc2ccccc2C(=O)N2CC=C(c3ccccc3)CC2)on1 | 101%
23 | CCOC(=O)c1cc(C(=O)c2cc(OC)c(OC)c(OC)c2)n2nc(C)ccc12 | 47.5%
24 | O=C(O)c1ccc(-n2cc(CNc3ccc(Cl)cc3)c(-c3ccccc3)n2)cc1 | 90.2%
25 | CNC(=O)c1cc(Oc2ccc3c(c2)sc2nc(-c4ccc(N)cc4)cn23)ccn1 | 5.56% (active)
26 | Nc1ccc(CC[C@H]2CCC/C=C/[C@@H]3C[C@H](O)C[C@H]3[C@H](O)/C=C/C(=O)O2)cc1 | 11.6%
27 | CNC(=O)c1cn(C2CC2)c2cc(N3CCN(C(=O)c4cc(OC)c(OC)c(OC)c4)CC3)c(F)cc2c1=O | 112%
28 | CN1CCN(C2=Nc3ccccc3Oc3ccc(Cl)cc32)CC1 | 111%
29 | COc1ccc(Cc2cnc(N)nc2N)cc1OC | 106%
30 | COc1ccc(C(c2ccc(OCCN(C)C)cc2)c2cc3ccccc3c3ccccc23)cc1 (stereo not given) | 93%
31 | O=C(N/N=C/c1ccc(Cl)cc1)c1ccccc1Nc1cccc(C(F)(F)F)c1 | 60.2%
32 | CC(=O)O[C@@]12CO[C@@H]1C[C@H](O)[C@@]1(C)C(=O)[C@H](O)C3=C(C)[C@@H](OC(=O)[C@H](O)[C@@H](NC(=O)OC(C)(C)C)c4ccccc4)C[C@@](O)([C@@H](OC(=O)c4ccccc4)C12)C3(C)C (stereo not given in full) | 42.8%
33 | CS(=O)(=O)c1nccc(-c2c(-c3cccc(OCCc4ccccc4)c3)nc3sccn23)n1 | 116%
34 | C(=N\Nc1ncnc2sc3c(c12)CCNC3)/c1cccc2ccccc12 | 92.5%
35 | CNS(=O)(=O)Oc1ccc(-c2sc3cc(OS(=O)(=O)NC)ccc3c2C(=O)c2ccc(OCCN3CCCCC3)cc2)cc1 | 73.7%
36 | CCCCC/C=C/C/C=C/CCCCCCCC1=NC(C)(C)CN1C(C)C | 77.8%
37 | C#C[C@]1(O)CCC2C3CCc4cc(OC5CCCC5)ccc4C3CC[C@@]21C (stereo not given in full) | 105%
38 | O=C(N/N=C/c1c(Cl)cccc1Cl)c1ccccc1Nc1cccc(C(F)(F)F)c1 | 81.3%
39 | COc1cccc(-c2nc3sccn3c2-c2cccc(S(C)(=O)=O)c2)c1 | 103%
40 | CC(=O)Nc1ccc(S(=O)(=O)c2ccnc3cc(Cl)ccc23)cc1 | 94.9%
